# According to PubChem BioAssay (Tox21):
# A number with no mark means an inactive call. Active and inactive are the calls of the source. Calls come from the whole dose curve; as a rule, active = well fitted curve in the direction sought with a large enough effect in the repeat runs; inconclusive = weak or mixed curves; inactive = flat fitted curve, though single readings scatter.
# Assay: qHTS assay to test for compound auto fluorescence at 460 nm (blue) in HepG2 cell free culture (AID 720685)
# Conditions: Cell-free culture medium, blue autofluorescence 405/460 nm; series mostly up to 91.3 µM
# Description: U.S. Tox21 Program National Center for Advancing Translational Sciences [NCATS] NIH Chemical Genomics Center [NCGC] U.S. Environmental Protection Agency [EPA] National Institutes of Environmental Health Sciences [NIEHS] National Toxicology Program [NTP] U.S. Food and Drug Administration [FDA] Tox21 Assay Overview: Compound auto fluorescence often interferes with screening of the compound library against various biological targets and signaling pathways. Some of these compounds may have fluorophoric properties. Such properties may interfere with the assay outputs resulting in false positives and/or negatives. To decrease such complications and ensure the compound activities are relevant in terms of biological response, the Tox21 10K compound library was screened for auto fluorescence. From the fluorophores used as reporter signals in our screening assays, the auto fluorescence equivalencies of compounds against three fluorophores have been evaluated: Triamterene, Fluorescein and Rose Bengal sodium for blue, green and red fluorescence, respectively. The fluorescence intensities were measured using Excitation/Emission wavelengths at 405/460nm, 485/535nm and 540/590nm for blue, green and red labels, respectively. This assay includes the blue fluorescence data.
# Tox21 Assay Protocol Summary: 5 uL of culture medium (MEM containing 10% FBS) per well was dispensed into black wall/clear bottom 1536-well plates using a Multidrop Combi Dispenser (ThermoFisher Scientific, Waltham, MA). After 23 nL compound or DMSO vehicle was transferred into assay plate by a pintool work station (Kalypsys, San Diego, CA), fluorescence intensities in the assay plates were measured by an Envision (PerkinElmer, Shelton, CT) plate reader using three labels for measuring blue, green and red fluorescence at […] 460, 535 and 590nm respectively.
# % is set by controls: 0 for no effect and ±100 for the full control effect.
SMILES,outcome,"fluorescence, % of fluorescent control"
CN(C)CCN(Cc1ccccc1)c1ccccn1,inactive,
COc1cc2nc(N3CCN(C(=O)C4COc5ccccc5O4)CC3)nc(N)c2cc1OC (stereo not given),inactive,
CCCCCCCCCCCC(=O)OC[C@@H](O)[C@H]1OC[C@H](OCCO)[C@H]1OCCO,inactive,
CCCCC1=NC2(CCCC2)C(=O)N1Cc1ccc(-c2ccccc2-c2nn[nH]n2)cc1,inactive,
O=[N+]([O-])c1ccc2[nH]ncc2c1,inactive,
Nc1cc(C(=O)O)c(O)c(S(=O)(=O)O)c1,inactive,
C#C[C@]1(O)CC[C@H]2[C@@H]3CCc4cc(OC5CCCC5)ccc4[C@H]3CC[C@@]21C,inactive,
O=C1OC(CN2CCOCC2)CN1/N=C/c1ccc([N+](=O)[O-])o1 (stereo not given),,-0.135% [at 18.6 µM]
C=C1C(=C/C=C2\CCC[C@]3(C)[C@@H]([C@H](C)/C=C/[C@@H](O)C4CC4)CC[C@@H]23)C[C@@H](O)C[C@@H]1O,inactive,
CC1(c2ccccc2)OC(C(=O)O)=CC1=O (stereo not given),inactive,
C=C(C)C(=O)OCCO,inactive,
Brc1c2ccccc2c(Br)c2ccccc12,,0.581% [at 3.72 µM]
C=CC(=O)OCCOCCOC(=O)C=C,inactive,
CCOC(=O)C(F)(F)F,inactive,
COc1ccc(C(=O)N2CCN(CC(=O)N3CCOCC3)CC2)cc1,inactive,
Cn1c(=O)cc(Oc2ccc(F)cc2F)c2cnc(NCC(C)(C)O)nc21,inactive,
CCCCCCCCCc1ccc(OCCOCCO)cc1,inactive,
CCCCCCCCCCCCCCCCCCOS(=O)(=O)O,inactive,
Nc1cccc(S(=O)(=O)c2cccc(N)c2)c1,inactive,
CC(=O)[O][Al][O]C(C)=O,inactive,

SMILES,outcome,"fluorescence, % of fluorescent control"
COc1cc(C(=O)OCCCN2CCCN(CCCOC(=O)c3cc(OC)c(OC)c(OC)c3)CC2)cc(OC)c1OC,inactive,
CN(C)c1ccc(CCO)cc1,inactive,
C#Cc1cccc(Nc2ncnc3cc(OCCOC)c(OCCOC)cc23)c1,inactive,
CCO[Si](CCCCl)(OCC)OCC,inactive,
C=CC(=O)OCCOCCOCCOCCOC(=O)C=C,inactive,
C[Si](C)(CCCN)O[Si](C)(C)CCCN,inactive,
COc1ccnc(CS(=O)c2nc3ccc(OC(F)F)cc3[nH]2)c1OC (stereo not given),inactive,
OC[C@H]1O[C@@H](OCCc2ccc(O)cc2)[C@H](O)[C@@H](O)[C@@H]1O,inactive,
C=C(C)C(=O)OCC,inactive,
NC(N)=NCCC[C@H](N)C(=O)O,inactive,
COc1cc2nc(N(C)CCCNC(=O)C3CCCO3)nc(N)c2cc1OC (stereo not given),,-0.0022% [at 18.6 µM]
CCCCCCCC/C=C\CCCCCCCC(=O)OCC,inactive,
O=C(Nc1ccccc1)c1ccccc1O,inactive,
C/C(=C(\CCOP(=O)(O)O)SC(=O)c1ccccc1)N(C=O)Cc1cnc(C)nc1N,,-0.035% [at 18.6 µM]
O=C(O)C1(C(=O)Nc2ccc(Cl)cc2Cl)CC1,inactive,
CCCCCCCCCCCCCCOS(=O)(=O)O,inactive,
CC1=CCCC(C)(C)C12CCC(C)O2 (stereo not given),inactive,
Cc1ncc(CO)c(C=O)c1O,inactive,
Cc1cc(C(=O)O)ccc1[N+](=O)[O-],inactive,
Cc1[nH]c(C)c(Cl)c(=O)c1Cl,inactive,
